Screening data: PubChem, National Center for Advancing Translational Sciences (NCATS)
Hits are enriched below; roughly 1.4% of the tested compounds scored in any of these assays.
Rango-impB inh: prevents formation of the Rango-importin beta complex. AID 540263. Q14974. Rango CFP/YFP FRET sensor + importin beta, 45 min. Potency, µM (series often up to 92.2 µM), for the others: at the top dose inhibition of complex formation. actives 0.031% (n = 340,000);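 also: potency is read from the fitted curve at half-maximal effect; 0% = DMSO wells and 100% = buffer wells lacking importin beta; nearly all actives have a fitted effect of over 15% in size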
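FRET biosensor Rango (snurportin 1 IBB between N-terminal EYFP and C-terminal Cerulean), 50 nM in PBS/1 mM DTT/0.02% Tween-20/0.1% BSA, preincubated 5 min RT with compound; 0.125 microM importin beta added, 45 min RT, CFP/YFP FRET ratio read.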
Rango release inh: inhibition of RanGTP-driven Rango-importin beta dissociation. O95149+P62826. Biochemical FRET Rango-importin beta, RanGTP-induced dissociation. Potency, µM (top dose mostly 46.1 µM), without a hit: at the top dose activity change, negative = inhibition. actives 0.071% (n = 340,000). AID 540253; also: potency is read from the fitted curve at half-maximal effect; % of control where 0% means no effect; nearly all actives have a fitted effect of over 45% in size
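FRET read at 45 min, room temperature: inhibitors block the CFP/YFP signal rise when RanGTP (0.6 uM Ran, 2 mM GTP, 0.2 uM RCC1) frees Rango (0.1 uM) from importin beta (0.25 uM). Pre-read after 5 min compound exposure flags interference.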
CCT chaperon mod: changes cytosolic chaperonin activity | activity change, % (test concentration not listed), hits read low | purified chaperonin ATPase assay, HTRF ADP detection, 30 min | AID 651819 | actives 0.3% (n = 360,000); in the data active = activity change below about -30%; also: % is scaled to controls: 0 for no effect and ±100 for the full control effect
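We incubate TRiC, 40 or 20 nM final, with library compounds at 76 uM and 10 uM ATP for 30 min at 37 °C. ADP formed is detected with Transcreener HTRF reagents after 30 min at room temperature.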
KCNH2 WT inh: blocks the wildtype human KCNH2 potassium channel; AID 720551; activity change, % at 1.84 µM; U2OS, BacMam KCNH2, thallium flux FluxOr; active compounds read low; Q12809; actives 0.37% (n = 340,000);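 active = maximum activity change below -70%; inconclusive = maximum activity change between -70% and -50%; inactive = maximum activity change above -50%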; also: % is scaled to controls: 0 for no effect and ±100 for the full control effect
Target sequence (Q12809 whole entry, looked up): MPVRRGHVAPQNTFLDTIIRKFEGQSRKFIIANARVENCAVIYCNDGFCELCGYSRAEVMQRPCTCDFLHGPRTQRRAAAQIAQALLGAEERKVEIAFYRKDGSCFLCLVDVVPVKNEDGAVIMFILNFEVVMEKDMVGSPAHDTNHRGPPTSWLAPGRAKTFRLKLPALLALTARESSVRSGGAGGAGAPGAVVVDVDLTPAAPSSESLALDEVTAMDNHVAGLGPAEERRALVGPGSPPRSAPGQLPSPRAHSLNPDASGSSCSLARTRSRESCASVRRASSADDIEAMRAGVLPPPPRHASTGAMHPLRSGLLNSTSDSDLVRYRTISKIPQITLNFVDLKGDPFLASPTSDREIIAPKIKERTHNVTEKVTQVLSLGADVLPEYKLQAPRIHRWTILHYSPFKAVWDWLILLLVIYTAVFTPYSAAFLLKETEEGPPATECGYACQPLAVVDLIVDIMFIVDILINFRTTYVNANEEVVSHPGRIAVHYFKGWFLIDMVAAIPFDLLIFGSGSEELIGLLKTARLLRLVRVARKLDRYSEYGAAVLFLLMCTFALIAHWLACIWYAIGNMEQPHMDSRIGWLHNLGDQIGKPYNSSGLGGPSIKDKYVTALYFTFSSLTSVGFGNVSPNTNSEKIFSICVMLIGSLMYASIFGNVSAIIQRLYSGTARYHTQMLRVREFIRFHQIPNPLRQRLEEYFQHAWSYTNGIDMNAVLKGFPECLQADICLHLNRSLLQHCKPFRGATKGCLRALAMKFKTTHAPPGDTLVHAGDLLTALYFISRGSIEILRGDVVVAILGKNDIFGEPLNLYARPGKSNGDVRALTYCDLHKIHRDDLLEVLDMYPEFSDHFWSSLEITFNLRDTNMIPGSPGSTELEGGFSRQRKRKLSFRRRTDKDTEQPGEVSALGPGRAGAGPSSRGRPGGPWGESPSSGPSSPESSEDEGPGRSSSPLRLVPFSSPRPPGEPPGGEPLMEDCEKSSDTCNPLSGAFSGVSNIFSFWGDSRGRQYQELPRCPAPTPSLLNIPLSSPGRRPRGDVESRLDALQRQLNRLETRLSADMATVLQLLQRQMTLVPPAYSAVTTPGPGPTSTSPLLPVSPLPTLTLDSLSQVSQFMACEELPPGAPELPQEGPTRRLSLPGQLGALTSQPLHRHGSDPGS
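U2OS cells were transduced with wild-type KCNH2 virus (2.03 x 10^8 / mL) for 4 h at room temperature, then cultured overnight at 37 C. Thallium flux was read with FluxOr dye. Rate constants were normalized to DMSO controls.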
Mm-Cpn inhibitor: inhibitors of Methanococcus maripaludis chaperonin TRiC (MmCpn); Potency, µM (titrated, usually from 76.9 µM), without a hit: at the highest dose activity, negative = inhibition, actives largely listed as inhibitors; AID 504842; actives 0.031% (n = 330,000); purified Mm-Cpn ATPase, ADP Transcreener TR-FRET; active = well fitted inhibition curve with a large enough effect; inconclusive = small, poorly fitted or top-dose-only effect; also: potency is read from the fitted curve at half-maximal effect; % is scaled to controls: 0 for no effect and ±100 for the full control effect; nearly all actives have a fitted effect of over 80% in size
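Purified archaeal Mm-CPN (25nM final) preincubated 10 min at 37degC with compound, then 10uM ATP for 30 min at 37degC; ADP measured by HTRF Transcreener TR-FRET; buffer 30 mM TRIS pH 7.4, 100mM KCl, 5mM MgCl2, 1mM DTT.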
KCNH2 3.1 inh: KCNH2 3.1 (human) potassium channel inhibition; U2OS KCNH2 3.1, thallium flux FluxOr; active compounds read low; activity change, % (tested at about 1.8 µM); actives 0.95% (n = 340,000); AID 720553;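 active = maximum activity change below -70%; inconclusive = maximum activity change from -70% to -50%; inactive = maximum activity change above -50%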;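 also: thallium influx rate constant from kinetic fluorescence after stimulation buffer; % is scaled to controls: 0 for no effect and ±100 for the full control effect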
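U2OS cells transduced with KCNH2 3.1 mutant virus (1.77 x 10^8 /mL, 4 h), plated overnight at 37 C, loaded 45 min with FluxOr dye plus Red40 quencher. Thallium flux rate constant from kinetic reads after stimulation buffer, normalised to controls.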
Starred values were filed as active, the others as inactive; ? = inconclusive; · = not tested or not shown. Unless noted, calls follow the shape of the full dose curve.

SMILES	Rango-impB inh	Rango release inh	CCT chaperon mod	KCNH2 WT inh	Mm-Cpn inhibitor	KCNH2 3.1 inh
O=C(Nc1ccnn1C1CCN(C(=O)Cc2cccc(Cl)c2)CC1)C1CC1	2%	-17%	0	-1	-1%	-3
CCCCCN1CSC(=S)N(Cc2ccccc2)C1	0%	13%	0	-74*	0%	-22
Cc1ccc(N(CC(=O)NC2CCCCCC2)S(=O)(=O)c2c(C)nn(C)c2C)cc1	2%	12%	-47*	2	2%	-8
O=C(NCc1nc2ccccc2[nH]1)C1=C[C@@H](C2CCCCC2)C[C@@H](OCCCCO)O1	0%	7%	0	10	0%	-75*
COc1ccccc1NC(=O)CN1CCN(CC(=O)Nc2ccc(F)cc2F)CC1	?	-15%	-1	-10	3%	-86*
CCSc1nc2ccccc2c(=O)n1C1CCOC(C)(C)C1 (centres undefined)	-3%	-13%	0	-3	2%	-91*
O=C(CN1CCN(S(=O)(=O)N2CCCCCC2)CC1)Nc1ccc(Br)cc1	4%	-13%	0	-101*	0%	?
O=C(Cc1ccccc1)Nc1ccc(Cl)cn1	2%	-5%	2	-7	0%	-43
Cn1c(=O)c([N+](=O)[O-])c(N2CCN(Cc3ccc4c(c3)OCO4)CC2)c2ccccc21	3%	23%	0	5	0%	0
C(=N\NC1=Nc2cccc3cccc1c23)/c1cccnc1	?	?	-70*	-1	-14%	5
CC1CCCN(CC(O)CN2CCN(CC(O)CN3CCCC(C)C3)C(C)C2)C1 (centres undefined)	0%	-3%	-1	-3	·	-6
CC1CC(C)CN(CC(O)COCCOc2ccc(Br)cc2)C1 (centres undefined)	0%	3%	-5	6	-1%	-9
COc1ccccc1Cc1c(-c2ccc(Cl)cc2)nc2ccc(Br)cn12	·	·	0	·	·	·
CCCCn1c(N)c(N(CCOC)C(=O)C2CCN(c3ncnc4sc(C)c(C)c34)CC2)c(=O)[nH]c1=O	-5%	21%	0	-7	-2%	-13
CCOC(=O)C1(CCOc2ccccc2)CCN(Cc2ccc(OC)cc2)CC1	0%	4%	1	-98*	·	-120*
O=C(CN1CCN(S(=O)(=O)N2CCCCCC2)CC1)Nc1ccc(F)cc1	-3%	4%	0	10	1%	-14
O=C(Nc1ccc2c(c1)OCCO2)c1oc2ccccc2c1NC(=O)C1CC1	-5%	12%	-45*	-6	4%	-15
Oc1ccc(Br)cc1/C=N/n1c(C2CCCCC2)n[nH]c1=S	?	15µM*	-1	-4	3%	1
CCOC(=O)c1cnc(-n2nc(C)cc2C)nc1NC1CCCCC1	3%	-14%	1	-105*	-1%	-12
Cc1[nH]c2ccccc2c1/C=N/NC(=O)c1ccccc1	4%	11%	-1	-7	1%	0
CC(=O)N1CCC(N(C(=O)Nc2c(F)cccc2F)C(C)C)CC1	-3%	2%	-1	-4	2%	5
CC(=O)Oc1ccc(OC(C)=O)c2c1CC(C)=C(C)C2	0%	-4%	-1	11	-5%	-7
O=C(c1cc2ccccc2o1)N1CCN(S(=O)(=O)c2ccc(F)c(F)c2F)CC1	0%	28%	-4	0	1%	-4
CCCCCCCCNCCS(=O)(=O)NCc1ccc(OC)cc1	-6%	-3%	-1	9	·	-23
CC(COc1ccccc1)N1CCC(CO)(CCc2ccccc2)CC1 (centres undefined)	-4%	1%	0	?	3%	-101*
SMILES	Rango-impB inh	Rango release inh	CCT chaperon mod	KCNH2 WT inh	Mm-Cpn inhibitor	KCNH2 3.1 inh
NNC(=O)c1ccc([N+](=O)[O-])c(CS(=O)(=O)c2ccc(Cl)cc2)c1	-1%	0%	2	1	-14%	-99*
CN(C)S(=O)(=O)c1cccc(COC(=O)Cc2c(F)cccc2Cl)c1	-2%	0%	-4	15	0%	0
C/C(=N\NC(=O)Cn1cc([N+](=O)[O-])cn1)c1ccco1	0%	6%	0	0	3%	9
N#C/C(=C\c1cn(-c2ccccc2)nc1-c1cc2ccccc2o1)c1nc2ccccc2[nH]1	?	?	1	-10	0%	-12
COc1cccc(-c2ccc(NC(=O)C3CCCN(CCCn4nc(C)cc4C)C3)cc2)c1 (centres undefined)	-4%	7%	0	1	-3%	-74*
C=CC[C@H](CC(=O)N[C@H](CO)Cc1ccccc1)C(=O)N[C@@H](COC(=O)[C@@H](CC=C)Cc1ccc(F)cc1)Cc1c[nH]c2ccccc12	-2%	2%	-3	-6	1%	-80*
COc1ccc(CCNC(=O)C/C(C)=N/NC(=O)c2ccc(N)cc2)cc1OC	1%	-1%	1	-13	2%	12
COc1ccc(CNC(=O)CN2c3ccccc3S(=O)(=O)c3ccccc32)cc1	-2%	-14%	1	1	-18%	-12
O=C(Nc1nnc(CC(c2ccccc2)c2ccccc2)s1)c1ccco1	-3%	7%	1	0	-2%	-6
Cc1ccc(-c2csc(N3CCC[C@@H]3C(=O)NCCn3c(-c4ccncc4)nc4ccccc43)n2)cc1	-1%	-15%	0	6	1%	-105*
NC(=S)N/N=C1\CCSc2ccc(Cl)cc21	2%	20%	-2	2	0%	5
CSc1ccc(-c2cccc([N+](=O)[O-])c2)nn1	4%	-6%	3	4	3%	-4
Cc1ccnc(NS(=O)(=O)c2ccc(NC(=O)c3ccc(Cl)cc3[N+](=O)[O-])cc2)n1	-1%	-4%	-1	-10	3%	-134*
CCOC(=O)c1ccc(NS(=O)(=O)c2ccc(Cl)nc2)cc1	·	·	·	·	-2%	·
CCOc1ccc(C(=O)Nc2nc(C)cc(C)n2)cc1[N+](=O)[O-]	-1%	-8%	-3	-1	0%	3
CCOC(=O)c1c(C)[nH]c(C)c1S(=O)(=O)NCC1CCN(Cc2cccc(Cl)c2)CC1	1%	8%	-2	-4	2%	-121*
